This is an account of results in PubChem BioAssay (EPA / NIEHS).

Each structure is given as a SMILES string. Activity calls are given as the source filed them. How the source made its calls: active means hit-call score of the fitted dose curve at least 0.9, where 1 is the maximum; inactive means score below 0.9.

Read-out in the test: Plasminogen activator inhibitor-1 (PAI1), SERPINE1 (gene 5054)
The test can be described thus: BSK_BE3C_PAI1: BioMAP Diversity Plus: BE3C Assay for Plasminogen activator inhibitor-1 (PAI1) Biomarker Activity (AID 2283037). The note with it: primary human bronchial epithelial cells; actives raise or lower the signal. Here is the method: BSK_BE3C is a cell-based, multiplexed-readout assay that uses bronchial epithelial cell, a human lung primary cell, with measurements taken at 24 hours after chemical dosing in a 96-well plate.BSK_BE3C_PAI1 is an assay component measured in the BSK_BE3C assay. It measures PAI-1 antibody related to regulation of gene expression using ELISA technology.Data from the assay component BSK_BE3C_PAI1 was analyzed into 1 assay endpoint. This assay endpoint, BSK_BE3C_PAI1, was analyzed with bidirectional fitting relative to DMSO as the negative control and baseline of activity. Using a type of binding reporter, gain or loss-of-signal activity can be used to understand changes in the signaling as they relate to the gene SERPINE1. Furthermore, this assay endpoint can be referred to as a primary readout, because this assay has produced multiple assay endpoints where this one serves a signaling function. To generalize the intended target to other relatable targets, this assay endpoint is annotated to the cytokine intended target family, where the subfamily is plasmogen activator inhibitor.
The levels of cell surface (or secreted, indicated by the prefix "s") biomarker endpoints were measured by ELISA. Overt cytotoxicity to cells in confluent adherent cultures (all systems other than the BT system) was assessed by measuring total protein levels using sulforhodamine B (SRB) staining in parallel cultures at the time of biomarker measurements, indicated as SRB endpoints. For proliferation assays for adherent cell types, individual cell types are cultured at sub-confluence and relative cell numbers quantified by SRB staining at time points optimized for each system (48 h: 3C and CASM3C systems; 72 h: BT and HDF3CGF systems; 96 h: SAg system). SRB was performed by staining cells with 0.1% SRB after fixation with 10% TCA and reading wells at 560 nm.Viability and proliferation of PBMC (T cells) was quantified by Alamar Blue reduction for the SAg and BT systems. For PBMC viability (referred to as PBMC Cytotoxicity within the assay endpoint names), cells were plated (75,000/well in a 96-well plate) and then chemical samples added for 1 h before addition of activators, SEB and TSST-1 (20 ng/mL final concentration each). Cells were incubated for 90 h. Then, Alamar Blue (20 uL/well) (Invitrogen, Cat DAL1100) was added for 6 h, and the plates were read with a fluorescence microplate reader at 546/580 nm (excitation/emission). For PBMC proliferation, cells were plated and activated as above but incubated for only 16 h prior to addition of Alamar Blue. Plates were read after 6 h.
For `Cc1ccc(N)cc1O`, the result was inactive.

For `NC(=O)NO`, the outcome was inactive.

Consider `O=C1CCCCCN1`, for which the outcome was inactive.

As to `O=C(NS(=O)(=O)/C=C/c1ccccc1)c1ccc(F)cc1Cl`, the outcome was inactive.

In the case of `Nc1nc2ncc(CNc3ccc(C(=O)N[C@@H](CCC(=O)O)C(=O)O)cc3)nc2c(=O)[nH]1`, the result was inactive.

For `CC(C)=CCC/C(C)=C/CO`, the outcome was inactive.

Take `CCn1nc(Cc2ccccc2)cc1C1CCN(C[C@H]2C[C@H](N(C)[C@@H](C(=O)O)C(C)C)C[C@@H]2c2cccc(F)c2)CC1`: the result was inactive.

`CCOC(=O)c1ccc(C2CCC(NC[C@H](O)COc3ccc(O)c(NS(C)(=O)=O)c3)CC2)cc1` (stereo not given in full): the result was inactive.

`C1=CCCC=CCCC=CCC1`: the result was inactive.

With `CC(C)CCCCCCCOC(=O)CCCCC(=O)OCCCCCCCC(C)C`, the outcome was inactive.

As to `CC1(C)C(=O)N(Br)C(=O)N1Br`, the outcome was inactive.

Take `Cc1ccc(C)c(O)c1`: the result was inactive.

As to `Fc1ccccc1[C@@H](F)COC1CCC(Nc2ncnc3[nH]ncc23)CC1` (stereo not given in full), the outcome was inactive.

As to `O=c1n(CC2CO2)c(=O)n(CC2CO2)c(=O)n1CC1CO1` (stereo not given), the outcome was inactive.

With `Cc1ccc(S(=O)(=O)O)cc1C`, the outcome was inactive.

Take `COc1ccc(/C=C/S(=O)(=O)NC(=O)c2ccc(C)cc2Cl)cc1`: the outcome was inactive.

The AC50 is the concentration at which the activity in the assay is half-maximal. `COc1ccc2sc(C(=O)Nc3nnn[nH]3)c(OC(C)C)c2c1`: the AC50 is 12.9 µM (active).

In the case of `O=C1CCC(N2C(=O)c3ccccc3C2=O)C(=O)N1` (stereo not given), the outcome was inactive.

Turning to `CC(C)=CCCC(C)=CC=O`, the result was inactive.

Consider `C=CCCCCCCCCC(=O)O`, for which the outcome was inactive.

For `CC(=O)OCCC(C)C`, the outcome was inactive.

In the case of `CCCCC(CC)COC(=O)CCCCCCCCC(=O)OCC(CC)CCCC` (stereo not given), the outcome was inactive.

For the compound `CC(C)=CCC/C(C)=C\CO`, the result was inactive.

As to `CCCCCCCCCCCCc1ccccc1`, the outcome was inactive.

As for `O=C(O)CCN(C1(C(=O)NO)CCCC1)S(=O)(=O)c1ccc(Oc2ccc(F)cc2)cc1`, the result was inactive.

Regarding `Cn1c(=O)cc(Oc2ccc(F)cc2F)c2cnc(NCC(C)(C)O)nc21`, the AC50 is 9.04 µM (active).

In the case of `CCC(C)(C)C(=O)O[C@H]1C[C@@H](C)C=C2C=C[C@H](C)[C@H](CC[C@@H]3C[C@@H](O)CC(=O)O3)[C@H]21`, the AC50 is 31.9 µM (active).

Regarding `O=P(OC(CCl)CCl)(OC(CCl)CCl)OC(CCl)CCl`, the outcome was inactive.

As to `CC(C)=CCCC(C)CCO` (stereo not given), the result was inactive.

Consider `CC(O)CN(CCN(CC(C)O)CC(C)O)CC(C)O` (stereo not given), for which the outcome was inactive.

Turning to `O=C(O)c1cccc(N(Cc2cccnc2)c2ccc(OC(F)F)c(OC(F)F)c2)c1`, the AC50 was 31.3 µM (active).

Turning to `CN(C)c1ccc(N=NS(=O)(=O)O)cc1`, the result was inactive.

In the case of `CC(C)(O)c1coc(S(=O)(=O)NC(=O)Nc2c3c(cc4c2CCC4)CCC3)c1`, the outcome was inactive.

Take `CCNc1ccccc1`: the outcome was inactive.

Consider `CCN(C(=O)c1cc(C)cc(OC[C@H](C)Nc2ccncc2)c1)C(C)C`, for which the outcome was inactive.

On to `Cn1cnc([N+](=O)[O-])c1Sc1ncnc2nc[nH]c12`, for which the outcome was inactive.

Consider `COc1cccc(-c2ccc(/C=C\CN3CCCCCC3)cc2Cl)c1`, for which the outcome was inactive.

`CNS(=O)(=O)c1cc(C(=O)N2CCC(CCN3C4CCC3CC(n3c(C)nc5ccccc53)C4)(c3cccc(F)c3)CC2)c(Cl)cc1F` (stereo not given): the outcome was inactive.

As for `CCc1cc(SCc2sc(-c3ccc(C(F)(F)F)cc3)nc2CN2CCN(c3ccc(OC)cc3)CC2)ccc1OCC(=O)O`, the AC50 is 3.07 µM (active).

For `Nc1cccc(N)c1`, the result was inactive.
